Outcome data for 40 compounds are collected here from PubChem BioAssay (EPA / NIEHS).

Activity calls are given as the source filed them. Rule for the calls: active = hit-call score of the fitted dose curve at least 0.9, where 1 is the maximum; inactive = score below 0.9.

Read-out in this test: Protein phosphatase 2A (PPP2R4), PTPA (gene 5524)
As to the kind of experiment: LTEA_HepaRG_PPP2R4: Life Technologies and Expression Analysis (LTEA) Assay for Protein phosphatase 2A (PPP2R4) using HepaRG (AID 2283522). Particulars: mRNA level, 48 h; actives raise or lower the signal. As for the experimental part:
LTEA_HepaRG is a cell based, multiplexed-readout assay that uses HepaRG, a human liver cell line, with measurements taken at 48 hours after chemical dosing on a 96-well plate.LTEA_HepaRG_PPP2R4 is one of 102 assay component(s) measured in the LTEA HepaRG cell culture assay. It is a marker of Cell proliferation, survival, death.Data from the assay component LTEA_HepaRG_PPP2R4 was analyzed into 1 endpoint. This assay endpoint, LTEA_HepaRG_PPP2R4, was analyzed with bidirectional fitting relative to DMSO as the negative control and baseline of activity. Using a type of inducible reporter, measures of mRNA induction for gain or loss-of-signal activity can be used to understand regulation of transcription factor activity. To generalize the intended target to other relatable targets, this assay endpoint is annotated to the phosphatase intended target family, where the subfamily is serine/threonine phosphatase.
A total of 1060 chemcials from the ToxCast library were tested in eight-point concentration-response experiments. Cell culture and cytotoxicity assays were conducted at Thermo Fisher Scientific's Custom Services facility (Madison, WI). A single lot of human HepaRG cells (Thermo Fisher Scientific, Frederick, MD) was used for the cell culture experiments. 96-well format collagen type I coated plates of human HepaRG cells were prepared using established methods. Briefly, cryopreserved HepaRG cells were thawed, plated at a density of approximately 100,000 cells/well in HepaRG Thaw, Plate, and General Purpose media (HPRG770, Thermo Fisher Scientific), and incubated for 48 hours. 0.5% DMSO was selected as vehicle control to balance the requisite need of DMSO in HepaRG cultures to maintain differentiation (for example, baseline metabolism, proportions of hepatocytes vs. cholangiocytes), while enabling further hepatic receptor pathway activation (for example, PXR and CAR) in response to chemical exposure. 48 hours after plating, the culture medium was replaced with HepaRG Serum-Free Incudtion Media. Cells were exposed to each test chemical in duplicate and maintained in CO2 incubators for another 48 hours. Chemical plates were thawed to room temperature and 200x concentrations of treatment groups were prepared. 8-point conentration-reponse curves were made with the highest exposure at 100 uM, followed by half-log dilutions, all in 0.5% DMSO. Each test plate contained variouse controls, induction positive controls (1mM phenobarbital), cytotoxicity positive controls ([…] aflatoxin B1), vehicle controls (0.5% DMSO), and total lysis controls (0.5% DMSO). Cell morphology images were taken using an Essen IncuCyte FLR automated microscope, with six 96-well plates imaged in about 24 minutes. Images were captured and exported and JPEG files. Spent culture media was transfered to black-well plates for the LDH assay, and remaining media was sorted at -80 C for later use. Cells were treated with RLT buffer and frozen until shipped for gene expression analysis. Total RNA was isolated from the cell suspension in 75 uL of Buffer RLT (Qiagen, Germantown, MD 20874) by Quintiles/Expression Analysis (Durham, NC) using a custom isolation procedure. Total RNA from each plate well was transferred to a preamplification plate. Fluidigm's 96.96 Dynamic ArrayTM (Fluidigm, Amsterdam, the Netherlands) technology was used for gene expression analyses by quantitative reverse transcription polymerase chain reaction (qRT-PCR, performed by Quintiles/Expression Analysis, Durham, NC)89. Standard TaqManTM Assays (Applied Biosystems/ThermoFisher Scientific, Foster City, CA) were used to assess the expression of 93 genes selected based on their selectivity and sensitivity to important hepatic receptors known to be modulated by environmental chemicals; importance in human hepatocyte functionality; and hepatotoxicity. […]
Regarding `Cc1ccc(O)cc1C`, the result was inactive.
Take `CCC(C)(C)c1ccc(O)cc1`: the call was inactive.
For `CC(Cl)(Cl)C(=O)O`, the outcome was inactive.
The same measure for `ClC(Cl)(Cl)c1ccccc1`: “inactive”; for `Cc1cccc(N)c1`: “inactive”; for `COCCOCCO`: “inactive”.
For `CCCCc1ccccc1`, the call was inactive.
`c1ccc2c(c1)Nc1ccccc1S2`: the compound was called inactive.
Take `CCC1(c2ccccc2)C(=O)N=C(O)NC1=O` (stereo not given): the call was inactive.
As to `CCCCN(CCCC)SN(C)C(=O)Oc1cccc2c1OC(C)(C)C2`, the outcome was inactive.
Consider `Cc1ccc([N+](=O)[O-])cc1C`, for which the compound was called inactive.
With `O=[N+]([O-])c1ccccc1`, the outcome was inactive.
`CSC(C)(C)C=NO`: the result was inactive.
On to `Cc1ccc(N)cc1N`, for which the call was inactive.
Turning to `CCOP(=S)(Oc1ccc([N+](=O)[O-])cc1)c1ccccc1` (stereo not given), the compound was called inactive.
For the compound `ClC1=C(Cl)C2(Cl)C3C(Cl)C(Cl)CC3C1(Cl)C2(Cl)Cl` (stereo not given), the outcome was inactive.
In the case of `O=P1(N(CCCl)CCCl)NCCCO1` (stereo not given), the compound was called inactive.
`CCOS(=O)(=O)OCC`: the call was inactive.
Take `CC(C)(C)c1ccc(O)cc1`: the compound was called inactive.
As to `c1nc[nH]n1`, the compound was called inactive.
With `Nc1cc2c3c(c1)C(c1ccccc1)=N[C@@H](NC(=O)c1cccnc1)C(=O)N3CC2`, the outcome was inactive.
The same measure for `c1cc2c3c(cccc3c1)CC2`: “inactive”; for `O=C(O)C(Cl)Cl`: “inactive”; for `CN(C)C(=O)Cl`: “inactive”.
Consider `ClC(Cl)c1ccccc1`, for which the compound was called inactive.
Consider `CC(C)(C)OOC(C)(C)C`, for which the compound was called inactive.
For `CCCCCCCc1ccc(O)cc1` the value was “inactive”.
As for `c1ccc(OP(Oc2ccccc2)Oc2ccccc2)cc1`, the outcome was inactive.
The same measure for `CCCN(CCC)c1c([N+](=O)[O-])cc(C(C)C)cc1[N+](=O)[O-]`: “inactive”; for `O=P(Oc1ccccc1)(Oc1ccccc1)Oc1ccccc1`: “inactive”; for `CCN(CC)c1ccccc1`: “inactive”.
Turning to `Nc1ccc2ccccc2c1`, the outcome was inactive.
For the compound `Nc1ccc(Cl)cc1`, the outcome was inactive.
Turning to `[N-]=[N+]=[N-]`, the result was inactive.
Regarding `CCOP(=S)(OCC)SCSCC`, the outcome was inactive.
For `CCOc1ccc(C(C)(C)COCc2cccc(Oc3ccccc3)c2)cc1`, the compound was called inactive.
The same measure for `O=[N+]([O-])c1ccc(Cl)c(Cl)c1`: “inactive”; for `CCNc1nc(Cl)nc(NC(C)(C)C)n1`: “inactive”; for `CC(Cc1ccc(OCC(=O)O)cc1)NCC(O)c1csc(C(F)(F)F)n1` (stereo not given): “inactive”.
For `O=C(O)C1C(C(=O)O)C2(Cl)C(Cl)=C(Cl)C1(Cl)C2(Cl)Cl` (stereo not given) the value was “inactive”.
